Experimental data reported in PubChem BioAssay AID1159580 (chemical genetic matrix, 2015).
The campaign covered roughly 5,500 compounds. About 2,000 (36%) were called active. Roughly 18% stayed inconclusive and do not appear here. No stated cut-off is given here; in the data, active means normalized growth mostly below about 0.91 (no sharp cut-off); inconclusive means no clear call, values can overlap the other calls; inactive means mostly above about 0.92. This is one part of the list.

Test: chemical genetic growth profiling, strain panel (AID 1159580);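 further: tested at 20 µM; growth read once vehicle control cultures reached saturation at 30 °C; 1 = growth at the plate median or of vehicle wells; lower values mean less growth of the strain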
Settings: growth OD
[1] = S. cerevisiae deletion strains, locus YHR030C, strain SLT2, hits give low values

Measured: normalized growth

CCCN(CCC)S(=O)(=O)c1ccc(C(=O)NCC(=O)O)cc1
inactive: S. cerevisiae deletion strains, locus YAL013W, strain DEP1, hits give low values 1.01 | S. cerevisiae deletion strains, locus YBR229C, strain ROT2, hits give low values 1 | S. cerevisiae deletion strains, locus YDL101C, strain DUN1, hits give low values 1 | S. cerevisiae deletion strains, locus YDL134C, strain PPH21, hits give low values 0.996 | S. cerevisiae deletion strains, locus YDR150W, strain NUM1, hits give low values 0.907 | S. cerevisiae deletion strains, locus YEL061C, strain CIN8, hits give low values 1.02 | S. cerevisiae deletion strains, locus YGR078C, strain PAC10, hits give low values 0.998 | [1] 1.03 | S. cerevisiae deletion strains, locus YHR087W, strain rtc3, hits give low values 1.02 | S. cerevisiae deletion strains, locus YJR043C, strain POL32, hits give low values 0.996 | S. cerevisiae deletion strains, locus YJR075W, strain HOC1, hits give low values 1.02 | S. cerevisiae deletion strains, locus YKL190W, strain CNB1, hits give low values 0.996 | S. cerevisiae deletion strains, locus YLR039C, strain RIC1, hits give low values 0.993 | S. cerevisiae deletion strains, locus YLR058C, strain SHM2 (second series), hits give low values 1.01 | S. cerevisiae deletion strains, locus YLR085C, strain ARP6, hits give low values 0.984 | S. cerevisiae deletion strains, locus YLR262C, strain YPT6, hits give low values 1.01 | S. cerevisiae deletion strains, locus YML094W, strain GIM5, hits give low values 1 | S. cerevisiae deletion strains, locus YMR219W, strain ESC1, hits give low values 1 | S. cerevisiae deletion strains, locus YMR263W, strain SAP30, hits give low values 0.989 | S. cerevisiae deletion strains, locus YNL153C, strain GIM3, hits give low values 1 | S. cerevisiae deletion strains, locus YNL298W, strain CLA4 (second series), hits give low values 1.02 | S. cerevisiae deletion strains, locus YNL322C, strain KRE1, hits give low values 1.01 | S. cerevisiae deletion strains, locus YNR030W, strain Alg12, hits give low values 1.01 | S. cerevisiae deletion strains, locus YPL055C, strain LGE1, hits give low values 1.02 | S. cerevisiae deletion strains, locus YPL241C, strain CIN2, hits give low values 1 | S. cerevisiae deletion strains, locus YPR135W, strain CTF4, hits give low values 1.01 | S. cerevisiae strains, strain wild type, hits give low values 1.01

CC1(C)N([O-])[N+](=O)C1(C)Br (configuration not stated)
inactive: S. cerevisiae deletion strains, locus YAL021C, strain ccr4, hits give low values 0.967 | S. cerevisiae deletion strains, locus YAL026C, strain drs2, hits give low values 0.99 | S. cerevisiae deletion strains, locus YAL030W, strain snc1, hits give low values 1 | S. cerevisiae deletion strains, locus YBL061C, strain skt5, hits give low values 0.981 | S. cerevisiae deletion strains, locus YBR009C, strain hhf1, hits give low values 0.995 | S. cerevisiae deletion strains, locus YBR023C, strain chs3, hits give low values 0.983 | S. cerevisiae deletion strains, locus YBR171W, strain sec66, hits give low values 0.968 | S. cerevisiae deletion strains, locus YBR231C, strain swc5, hits give low values 0.988 | S. cerevisiae deletion strains, locus YBR279W, strain paf1, hits give low values 0.995 | S. cerevisiae deletion strains, locus YCL011C, strain gbp2, hits give low values 0.965 | S. cerevisiae deletion strains, locus YCL016C, strain dcc1, hits give low values 0.99 | S. cerevisiae deletion strains, locus YCL061C, strain MRC1, hits give low values 1 | S. cerevisiae deletion strains, locus YCL069W, strain vba3, hits give low values 0.969 | S. cerevisiae deletion strains, locus YCR088W, strain abp1, hits give low values 0.967 | S. cerevisiae deletion strains, locus YDL005C, strain med2, hits give low values 0.978 | S. cerevisiae deletion strains, locus YDL040C, strain nat1, hits give low values 0.992 | S. cerevisiae deletion strains, locus YDR001C, strain nth1, hits give low values 0.987 | S. cerevisiae deletion strains, locus YDR069C, strain doa4, hits give low values 0.992 | S. cerevisiae deletion strains, locus YDR137W, strain rgp1, hits give low values 1.07 | S. cerevisiae deletion strains, locus YDR159W, strain sac3, hits give low values 0.98 | S. cerevisiae deletion strains, locus YDR195W, strain ref2 0.972 | S. cerevisiae deletion strains, locus YDR297W, strain sur2, hits give low values 0.987 | S. cerevisiae deletion strains, locus YDR334W, strain swr1, hits give low values 0.969 | S. cerevisiae deletion strains, locus YDR335W, strain msn5, hits give low values 0.968 | S. cerevisiae deletion strains, locus YDR392W, strain spt3, hits give low values 0.906 | S. cerevisiae deletion strains, locus YEL003W, strain gim4, hits give low values 0.984 | S. cerevisiae deletion strains, locus YEL037C, strain rad23, hits give low values 0.982 | S. cerevisiae deletion strains, locus YEL061C, strain CIN8 (second series), hits give low values 0.973 | S. cerevisiae deletion strains, locus YER015W, strain faa2, hits give low values 0.962 | S. cerevisiae deletion strains, locus YER016W, strain bim1, hits give low values 0.992 | S. cerevisiae deletion strains, locus YER111C, strain swi4, hits give low values 0.996 | S. cerevisiae deletion strains, locus YER155C, strain BEM2 (second series), hits give low values 0.974 | S. cerevisiae deletion strains, locus YFR010W, strain ubp6, hits give low values 0.979 | S. cerevisiae deletion strains, locus YGL167C, strain pmr1, hits give low values 0.987 | S. cerevisiae deletion strains, locus YGL173C, strain kem1, hits give low values 0.984 | S. cerevisiae deletion strains, locus YGL227W, strain vid30, hits give low values 0.982 | S. cerevisiae deletion strains, locus YGL240W, strain doc1, hits give low values 0.994 | S. cerevisiae deletion strains, locus YGL253W, strain hxk2, hits give low values 0.982 | S. cerevisiae deletion strains, locus YHR013C, strain ard1, hits give low values 0.977 | S. cerevisiae deletion strains, locus YHR027C, strain rpn1, hits give low values 0.991 | [1] 0.966 | S. cerevisiae deletion strains, locus YHR079C, strain IRE1, hits give low values 0.966 | S. cerevisiae deletion strains, locus YHR142W, strain chs7, hits give low values 0.968 | S. cerevisiae deletion strains, locus YJL092W, strain hpr5, hits give low values 0.963 | S. cerevisiae deletion strains, locus YJL095W, strain BCK1 (second series), hits give low values 0.973 | S. cerevisiae deletion strains, locus YJL095W, strain BCK1, hits give low values 0.975 | S. cerevisiae deletion strains, locus YJL115W, strain asf1, hits give low values 0.979 | S. cerevisiae deletion strains, locus YJL129C, strain trk1, hits give low values 0.976 | S. cerevisiae deletion strains, locus YJL154C, strain vps35, hits give low values 0.969 | S. cerevisiae deletion strains, locus YJL164C, strain tpk1, hits give low values 0.995 | S. cerevisiae deletion strains, locus YJL166W, strain qcr8, hits give low values 0.988 | S. cerevisiae deletion strains, locus YJL187C, strain SWE1, hits give low values 1.01 | S. cerevisiae deletion strains, locus YJR066W, strain TOR1, hits give low values 0.907 | S. cerevisiae deletion strains, locus YKL160W, strain elf1, hits give low values 0.998 | S. cerevisiae deletion strains, locus YKR026C, strain gcn3, hits give low values 0.984 | S. cerevisiae deletion strains, locus YKR091W, strain srl3, hits give low values 0.995 | S. cerevisiae deletion strains, locus YLL001W, strain dnm1, hits give low values 1 | S. cerevisiae deletion strains, locus YLL026W, hits give low values 0.986 | S. cerevisiae deletion strains, locus YLL041C, strain sdh2, hits give low values 0.99 | S. cerevisiae deletion strains, locus YLR027C, strain aat2, hits give low values 1 | S. cerevisiae deletion strains, locus YLR113W, strain HOG1, hits give low values 0.993 | S. cerevisiae deletion strains, locus YLR221C, strain rsa3, hits give low values 0.985 | S. cerevisiae deletion strains, locus YLR258W, strain gsy2, hits give low values 0.985 | S. cerevisiae deletion strains, locus YLR262C, strain YPT6 (second series), hits give low values 1.03 | S. cerevisiae deletion strains, locus YLR320W, strain mms22, hits give low values 0.985 | S. cerevisiae deletion strains, locus YLR342W, strain FKS1, hits give low values 0.978 | S. cerevisiae deletion strains, locus YLR357W, strain rsc2, hits give low values 0.999 | S. cerevisiae deletion strains, locus YLR370C, strain arc18, hits give low values 0.982 | S. cerevisiae deletion strains, locus YLR384C, strain iki3, hits give low values 0.986 | S. cerevisiae deletion strains, locus YML120C, strain ndi1, hits give low values 0.984 | S. cerevisiae deletion strains, locus YMR058W, strain fet3, hits give low values 0.994 | S. cerevisiae deletion strains, locus YMR125W, strain sto1, hits give low values 0.974 | S. cerevisiae deletion strains, locus YMR129W, hits give low values 0.992 | S. cerevisiae deletion strains, locus YMR205C, strain PFK2, hits give low values 0.998 | S. cerevisiae deletion strains, locus YMR231W, strain pep5, hits give low values 0.96 | S. cerevisiae deletion strains, locus YNL071W, strain lat1, hits give low values 0.973 | S. cerevisiae deletion strains, locus YNL183C, strain NPR1, hits give low values 0.912 | S. cerevisiae deletion strains, locus YNL209W, strain ssb2, hits give low values 0.989 | S. cerevisiae deletion strains, locus YNL248C, strain rpa49, hits give low values 0.992 | S. cerevisiae deletion strains, locus YNL322C, strain KRE1 (second series), hits give low values 0.979 | S. cerevisiae deletion strains, locus YNR049C, strain mso1, hits give low values 0.99 | S. cerevisiae deletion strains, locus YOR001W, strain rrp6, hits give low values 0.988 | S. cerevisiae deletion strains, locus YOR070C, strain gyp1, hits give low values 0.976 | S. cerevisiae deletion strains, locus YOR080W, strain dia2, hits give low values 0.985 | S. cerevisiae deletion strains, locus YOR083W, strain WHI5, hits give low values 0.994 | S. cerevisiae deletion strains, locus YOR106W, strain vam3, hits give low values 0.966 | S. cerevisiae deletion strains, locus YOR231W, strain MKK1, hits give low values 0.977 | S. cerevisiae deletion strains, locus YOR265W, strain rbl2, hits give low values 0.993 | S. cerevisiae deletion strains, locus YOR270C, strain vph1, hits give low values 1.01 | S. cerevisiae deletion strains, locus YOR290C, strain snf2, hits give low values 0.987 | S. cerevisiae deletion strains, locus YPL051W, strain arl3, hits give low values 0.985 | S. cerevisiae deletion strains, locus YPL078C, strain atp4, hits give low values 0.986 | S. cerevisiae deletion strains, locus YPL106C, strain sse1, hits give low values 0.977 | S. cerevisiae deletion strains, locus YPL240C, strain hsp82, hits give low values 0.97 | S. cerevisiae deletion strains, locus YPL256C, strain CLN2, hits give low values 0.956
